High-throughput results deposited in PubChem BioAssay by National Center for Advancing Translational Sciences (NCATS).
Most compounds without a hit are left out; they make up all but 0.54% or so of the library.
EPAC2 antagonist – EPAC2 (human) antagonism. EPAC2 GEF exchange of Rap1B-BODIPY-GDP, fluorescence. Potency, µM (titrated, usually from 114 µM), actives largely listed as inhibitors. 360,000 compounds, 0.18% hits; also: nearly all actives have a fitted effect of over 45% in size
EPAC2 ag – activates human EPAC2 exchange factor. Q8WZA2. Potency, µM (doses to about 154 µM), most hits filed as activators. AID 720711. EPAC2 activation, biochemical qHTS; response scale: 100% = 6.5 mM cAMP response. 360,000 compounds, 0.079% hits; also: nearly all actives have a fitted effect of over 50% in size
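EPAC2 (100 nM) mixed with Rap1B loaded with BODIPY-GDP (250 nM) plus 50 uM unlabeled GDP; compounds pinned in, 5 min RT, then read every 5 min for 30 min (ex 480, em 540 nm). Normalized to cAMP control.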
ERG Ets-DNA blk – ERG Ets/DNA interaction inhibition; 370,000 compounds, 0.028% hits; fluorescence polarization, His-ERG Ets domain / labelled DNA; P11308; AID 624246; Potency, µM (series often up to 76.9 µM), hits mostly inhibitors; active = well fitted inhibition curve with a large enough effect in the polarisation, with a control signal flat; inconclusive = small, poorly fitted or top-dose-only effect, or effect the other way, or a change in a side signal; inactive = no such curve, though single readings can be large or run the other way; the % refers to the polarisation;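 also: polarization taken with two DNA probes labelled with fluorescein and Texas red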
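His-tagged ERG Ets domain (1 uM in the protein solution; 300mM KCl, 50mM Tris-HCl, 1mM EDTA, 1mM DTT, pH 7.5) received compound, then a probe mix of 5 nM fluorescein-DNA and 100nM Texas-615-DNA. Fluorescence polarization was read for both dyes.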
EPAC1 antag – blocks human EPAC1 exchange factor | 360,000 compounds, 0.14% hits | AID 720709 | Potency, µM (top dose mostly 115 µM), usual class: inhibitors | EPAC1 GEF assay, Rap1b-BODIPY-GDP exchange fluorescence | O95398; also: nearly all actives have a fitted effect of over 50% in size
EPAC1 agonist – agonists of human EPAC1; O95398; EPAC1 agonist qHTS, biochemical assay; response scale: 100% = response to 6.5 mM cAMP; Potency, µM (series often up to 154 µM), most hits filed as activators; 360,000 compounds, 0.073% hits; also: nearly all actives have a fitted effect of over 60% in size
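Compounds were pinned as a concentration titration into mixtures of EPAC1 (100 nM), BODIPY-GDP-loaded Rap1B (250 nM) and GDP (50 uM). After 5 min at room temperature, fluorescence was followed for 30 min; activity was scaled to 6.5 mM cAMP.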
TDP1 inh – blocks human tyrosyl-DNA phosphodiesterase 1; Q9NUW8; recombinant TDP1, AlphaScreen DNA substrate cleavage; Potency, µM (titrated, usually from 130 µM), actives largely listed as inhibitors; 350,000 compounds, 0.28% hits; AID 485290; also: nearly all actives have a fitted effect of over 40% in size
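Tdp1 1 nM final; 15 min RT w/ cpd; substrate 15 nM, 5 min; beads 10 ug/ml, 10 min; AlphaScreen read. Neg ctrl: no enzyme.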
Numbers stand for hits; – = inactive; ? = inconclusive; · = no result shown; [ ] = another dose, or the depositor's remark. Unless noted, calls follow the shape of the dose curve; as a rule, active = well fitted curve in the direction sought with a large enough effect; inconclusive = small, poorly fitted or top-dose-only effect, or another doubt; inactive = no such curve, though single readings can be large; an effect the other way counts as inactive or inconclusive.

SMILES	EPAC2 antagonist	EPAC2 ag	ERG Ets-DNA blk	EPAC1 antag	EPAC1 agonist	TDP1 inh
CC1=NN(c2cccc(C(=O)O)c2)C(=O)/C1=C\C=C/c1ccccc1	16µM	–	–	–	–	–
O=c1cc(-c2ccc(O)cc2)oc2c1ccc1ccccc12	–	–	–	–	–	·
CCOC(=O)N1CCN(/[N+]([O-])=N/Oc2ccc([N+](=O)[O-])cc2[N+](=O)[O-])CC1C (configuration not stated)	·	·	·	·	·	–
COc1ccc(S(=O)(=O)N2CCN(C(=O)C3COc4ccccc4O3)CC2)cc1 (configuration not stated)	–	–	–	–	–	3.55µM
Nc1nc(-c2ccco2)c(-c2ccco2)s1	–	–	–	–	–	–
CCCN1CNc2c(c(=O)[nH]c(=S)n2CCc2ccccc2Cl)C1	·	·	·	·	·	–
COc1ccc(C(=O)/C(Br)=C/C(=O)O)cc1	·	·	·	·	·	–
c1csc(CNc2ncnc3cc(-c4ccc5c(c4)OCO5)ccc23)c1	·	·	·	·	·	–
N[C@H](C(=O)O)c1ccc(O)c(C(=O)O)c1	·	·	·	·	·	–
C/C(=N\NC(=O)c1ccc2nc[nH]c2c1)c1ccc([N+](=O)[O-])cc1	·	·	·	·	·	79.4µM
OC[C@H](S)CS	·	·	·	·	·	13µM
Cc1ccc(Cn2c(=N)c(S(=O)(=O)c3ccc(Br)cc3)cc3c(=O)n4ccccc4nc32)cc1	–	–	–	–	–	–
O=c1[nH]cc(CCc2ccccc2)c2ncncc12	·	·	·	·	·	–
COC(=O)c1ccccc1S(=O)(=O)N1CCc2nc(-c3ccc(OC)cc3C)c3c(c2C1)CO[C@@H](c1ccccc1)C3	·	·	·	·	·	–[12.3 µM]
CC(=O)Nc1ccccc1C(F)(F)F	–	–	–	–	–	–
O=c1[nH]nc(SCc2ccccc2)c(=O)[nH]1	–	–	–	–	–	–
COc1ccc(C2Nc3ccccc3C(=O)N2c2ccc(Cl)cc2)cc1COc1ccc(NC(C)=O)cc1 (configuration not stated)	·	·	·	·	·	–
N#C/C(=C\c1ccc(OCc2ccc(Cl)cc2)cc1)C(=O)Nc1cccc(C(=O)O)c1	–	–	–	–	–	35.5µM
O=C(COC(=O)c1ccccc1O)NCCCc1ccccc1	–	–	–	–	–	–
Cc1ccc(C(=O)OCc2nc3ccsc3c(=O)[nH]2)o1	–	–	–	–	–	·
Cc1ccc(S(=O)(=O)N2[C@@H](c3ccc(Cl)cc3)C(C(=O)O)=CC[C@H]2c2ccc(C(C)C)cc2)cc1	?	–	–	50.1µM	–	–
COc1cc2ccccc2cc1C(=O)NC(=S)Nc1cccc(C(=O)O)c1	–	–	–	45µM	?	·
O=C(O)c1cc2c(s1)-c1ccccc1CC2	–	–	16µM	–	–	–
COc1ccc(/C=C/C(=O)NC(=S)Nc2ccc(C(=O)O)cc2)cc1	–	–	–	–	–	89µM
CCCN1CNc2c(c(=O)[nH]c(=S)n2CCc2ccc(Cl)c(Cl)c2)C1	·	·	·	·	·	–
SMILES	EPAC2 antagonist	EPAC2 ag	ERG Ets-DNA blk	EPAC1 antag	EPAC1 agonist	TDP1 inh
Cc1nc(SCC(=O)O)c(C#N)c2c1CCCC2	–	–	–	–	–	10µM
O=C(O)CSc1cc(NS(=O)(=O)c2ccc(Br)cc2)c2ccccc2c1O	?	–	–	56µM	–	·
CC(=O)c1ccccc1S(=O)(=O)N1CCN(c2nc(-c3cccs3)nc3ccccc23)CC1	·	·	·	·	·	–
O=C(O)/C=C/c1ccc([N+](=O)[O-])o1	–	–	–	–	–	32µM
Cc1csc(NC(=O)CSc2sc3c(O)cc(=O)[nH]c3c2C#N)n1	–	–	–	50.1µM	–	–
O=C(O)c1ccc(COc2ccccc2/C=C2/NC(=O)N(c3cccc(Cl)c3)C2=O)cc1	?	–	–	?	89µM	25µM
CCCCc1c(C)[nH]c(=S)[nH]c1=O	–	–	–	–	–	·
